Hits are enriched below; roughly 4.5% of the tested compounds scored in any of these assays.
EBNA-1 inhibitor: blocks EBNA-1 binding to DNA; EBNA-1 DNA binding, fluorescence polarization; AID 1950; inhibition, % at 14.8 µM; 300,000 tested, 0.34% active; in the data active = inhibition above about 28%
Rpn11 block: Rpn11 (human) deubiquitinase inhibition | O00487 | human 26S proteasome, Ub4-pepOG fluorescence polarization; 20S core pre-blocked with epoxomicin | inhibition, % at 20 µM | 360,000 tested, 0.59% active | AID 588493;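 active = inhibition at 20 µM, scaled to each plate's controls, above about 33%, limit read from the data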
Target sequence (O00487 whole entry, looked up): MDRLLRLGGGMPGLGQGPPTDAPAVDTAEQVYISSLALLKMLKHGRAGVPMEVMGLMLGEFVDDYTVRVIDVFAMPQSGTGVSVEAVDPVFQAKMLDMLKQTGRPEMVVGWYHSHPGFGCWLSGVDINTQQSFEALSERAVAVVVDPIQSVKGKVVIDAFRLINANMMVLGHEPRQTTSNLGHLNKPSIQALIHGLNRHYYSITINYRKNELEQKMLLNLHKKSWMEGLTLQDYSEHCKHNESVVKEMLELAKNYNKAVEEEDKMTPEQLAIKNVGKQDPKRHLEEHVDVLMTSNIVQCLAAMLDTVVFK
NR3A LBD binder: NR3A (human) ligand-binding domain modulation; 340,000 tested, 2.5% active; Tm shift relative to glycine control, % at 25 µM; NR3A LBD differential scanning fluorimetry, Tm shift; 0% = protein alone, 100% = glycine-bound protein;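 active = melting temperature shift of at least 10% of the positive control shift, at one fixed dose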
ZTA DNA inh: counter-screen for EBNA-1 inhibitors: inhibitors of Epstein-Barr virus ZTA; P03206; ZTA-DNA binding, fluorescence polarization; inhibition, % at 11 µM; 320,000 tested, 0.15% active; AID 2234; in the data active = inhibition above about 33%
dFosB activator: activators of mouse delta FosB homodimer; purified delta FosB, TAMRA-CDK5 oligo fluorescence polarization; percent of positive-control signal above neutral wells; activation, % at 25 µM; AID 493131; 340,000 tested, 0.99% active;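 active = mean activation above about 17%, with every replicate also reaching it, limit read from the data, passing the limit was not always enough; inconclusive = only one of the two conditions met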
Target sequence (P13346 whole entry, looked up): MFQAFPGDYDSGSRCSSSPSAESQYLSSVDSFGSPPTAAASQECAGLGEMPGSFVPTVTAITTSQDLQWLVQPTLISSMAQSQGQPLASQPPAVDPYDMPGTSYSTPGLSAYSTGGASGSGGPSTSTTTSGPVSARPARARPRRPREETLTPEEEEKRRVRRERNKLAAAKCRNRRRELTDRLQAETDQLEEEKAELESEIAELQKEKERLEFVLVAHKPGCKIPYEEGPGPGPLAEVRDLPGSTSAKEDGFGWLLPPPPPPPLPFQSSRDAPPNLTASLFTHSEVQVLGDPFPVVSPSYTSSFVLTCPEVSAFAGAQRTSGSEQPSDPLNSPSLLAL
TPT1 inhibitor: C. albicans TPT1 enzyme inhibition; recombinant caTPT1, FP RNA substrate dephosphorylation; inhibition, % at 5 µM; 300,000 tested, 0.81% active; AID 1962;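 active = inhibition above the mean of all tested compounds plus 3 SD, set per screening campaign, cut at about 24% in these data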;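 also: plate controls were DMSO alone for no effect and ferristatin control at 100 nM for full effect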
Numbers without * were called inactive; u = inconclusive; x = no result shown.

SMILES | EBNA-1 inhibitor | Rpn11 block | NR3A LBD binder | ZTA DNA inh | dFosB activator | TPT1 inhibitor
N#Cc1ccc(OCC(=O)Nc2ccc(S(=O)(=O)N3CCOCC3)cc2)cc1 | x | 4 | 2 | x | -11 | x
Cc1ccc(Nc2nc(-c3cccnc3)cs2)cc1C | -1 | -4 | -3 | -6 | -2 | -1
CCc1cccc(CC)c1NC(=O)NC1CCCCC1 | 9 | -2 | 13* | -15 | -5 | -2
Cc1ccc(S(=O)(=O)Nc2ccccc2C(=O)Nc2nc(-c3ccc(F)cc3)cs2)cc1 | 12 | 13 | 31* | 18 | -6 | -3
O=C1CSC(c2ccc([N+](=O)[O-])cc2)N1c1ccccc1 (stereo not given) | -9 | 1 | 1 | 3 | 1 | -2
CCCCNc1c(-c2ccc(OC)c(SC3CCCCC3)c2)nc2cc(C)ccn12 | -14 | 8 | -31 | -5 | 9 | 2
CN(C)S(=O)(=O)N1CCC(Oc2ccc(C(=O)NCCc3cscn3)cc2)CC1 | 9 | -3 | 13* | 9 | 0 | 0
CC(=O)Nc1cccc(C(=O)NNC(=O)c2n[nH]c(=O)c3ccccc23)c1 | x | -3 | 0 | 3 | -1 | x
COc1cc(/C=N/n2cnc3c(sc4nc(C)cc(C)c43)c2=O)ccc1O | 9 | x | 26* | 0 | x | -3
CCCCOc1ccc(-c2c(C#N)c(N)nc(SCC(N)=O)c2C#N)cc1 | 1 | 13 | 17* | 1 | -5 | 3
O=C(CSc1nnc(NC(=O)c2ccco2)s1)Nc1cccc(F)c1 | 11 | -1 | 28* | 8 | u | 2
CC(C)(CO)NCC(O)Cn1cc(C=O)c2ccccc21 (stereo not given) | -4 | 1 | 0 | 3 | -8 | 0
Cc1ccc(NC(=O)NNC(=O)c2cc3ccccc3cc2O)cc1 | 6 | 6 | -2 | 1 | 93* | 0
O=C(N/N=C/c1ccc(OC(F)F)cc1)c1ccc(CSc2nc3ccccc3[nH]2)cc1 | -11 | 4 | 26* | -6 | u | 1
CC(NS(=O)(=O)c1cccc(Cl)c1)C(=O)Nc1ccc(-c2nc3ccccc3s2)cc1 (stereo not given) | 11 | -6 | 30* | 4 | 12 | -4
Cc1cccc(NC(=O)C2CCN(S(=O)(=O)c3c(C)c(C)cc(C)c3C)CC2)n1 | -9 | 3 | -3 | -6 | -8 | -1
CC1CCCN(c2ccc(/C=C(\C#N)c3nn(-c4ccccc4)c(N)c3C#N)cc2[N+](=O)[O-])C1 (stereo not given) | 3 | -9 | 12* | 4 | -16 | -3
CC(=O)N1CCN(C(=O)c2ccc(NS(=O)(=O)c3cc(C)ccc3C)cc2)CC1 | -8 | 0 | -3 | 1 | -2 | -2
Cc1ccc(C)c(NC(=O)C(c2ccccc2)N2CCOCC2)c1 (stereo not given) | 2 | 4 | 0 | -19 | 4 | -2
COCCN(C(=O)COC(=O)c1ccccc1Oc1ccccc1)c1c(N)n(Cc2ccccc2)c(=O)[nH]c1=O | -4 | -2 | -1 | -11 | -3 | 0
CSc1nc2ccc(NS(=O)(=O)c3ccc(Br)s3)cc2s1 | 0 | -1 | 10 | 3 | -3 | 2
O=C(Nc1cccc(O)c1)c1cc(-c2cccs2)on1 | -11 | 2 | 15* | 0 | -4 | -5
COc1cc(NC(=O)C2=C(N3CCOCC3)/C(=C/c3ccc(Cl)cc3)CC2)cc(OC)c1OC | -4 | 10 | -2 | -2 | -16 | 1
O=C(NCc1ccccc1)c1cc(C2CCCCN2C(=O)c2ccccc2)on1 (stereo not given) | x | -4 | x | x | x | x
Cc1c(C(=O)Nc2ccc3oc(-c4cccnc4)nc3c2)oc2ccccc12 | 6 | 8 | 16* | 12 | 15 | 0
SMILES | EBNA-1 inhibitor | Rpn11 block | NR3A LBD binder | ZTA DNA inh | dFosB activator | TPT1 inhibitor
C=CCn1c(O)c(N=Nc2ccccc2)c2ccccc21 | -12 | 2 | 2 | -6 | -2 | 1
CCCCC(CC)Cn1c(N)c(C#N)c2nc3ccccc3nc21 (stereo not given) | 6 | 33 | 11* | 16 | 0 | 1
CCOc1ccc(NC(=O)c2ccc(NC(=S)NC3CCCCC3)cc2)cc1 | -5 | 4 | 28* | 1 | -2 | -2
CC(C)CCNC(=O)c1ccc(OC2CCN(S(=O)(=O)N(C)C)CC2)cc1 | 4 | 4 | 2 | -5 | -7 | 2
CCN(CC)c1nc(Nc2ccccc2)nc(Oc2ccc(C(=O)OC)cc2)n1 | -1 | 2 | 14* | 0 | -6 | 1
O=S(=O)(Nc1ccc2c(c1)nc1n2CCN(Cc2ccccc2)C1)c1ccc(F)cc1 | -4 | 14 | -4 | 6 | -1 | 8
O=c1c2ccccc2oc2cc(Br)ccc12 | x | 0 | 13* | x | -14 | x
O=C(Nc1cc(S(=O)(=O)N2CCCCC2)ccc1Cl)c1ccccc1NS(=O)(=O)c1ccc(F)cc1 | 12 | 13 | 21* | 20 | -16 | 2
O=[N+]([O-])c1ccc2nc(-c3ccc(Cl)cc3)[nH]c2c1 | 6 | -1 | 28* | -7 | 2 | 7
CCOC(=O)/C(=N\Nc1cc(C(F)(F)F)ccc1Cl)N(CC)CC | -4 | -3 | 15* | -15 | 9 | -1
Cc1ccc(-c2n[nH]c(S(C)(=O)=O)c2C#N)cc1 | 4 | 2 | 23* | -6 | -2 | -2
Cc1cc(C)nc(N/N=C/c2cc3c(cc2[N+](=O)[O-])OCO3)n1 | 4 | -2 | -1 | -10 | 7 | -2
O=C(Nc1ccc(NC(=O)c2cccs2)cc1)c1ccc2c(c1)OCCO2 | 3 | 2 | 29* | 22 | 17* | 2
Cc1ccc(-c2csc(NC(=O)C[n+]3cc(-c4ccc(C)cc4)n4c3CCC4)n2)cc1 | -1 | 4 | -1 | 15 | 37* | 3
Oc1ccc(/C=N/Nc2ccnc3cc(Cl)ccc23)cc1O | -2 | -5 | 21* | 1 | 109* | 2
O=C(c1ccccc1)N1CCN(c2ncnc3sc4c(c23)CCC4)CC1 | -2 | 7 | 0 | -7 | 2 | 0
COc1cc(/C=C2\OC(=O)c3c(OC)cccc32)ccc1O | -9 | -1 | 17* | -5 | -25 | 4
O=C(N/N=C/c1cccc(O)c1)NC1CCCCC1 | -5 | -15 | -2 | -2 | 0 | 0
COc1ccc(/C=C/C(=O)Nc2ccc(S(=O)(=O)N3CCOCC3)cc2)c(OC)c1 | x | 8 | 25* | -12 | 9 | x
Cc1ccn2c(NC3CCCC3)c(-c3ccncc3)nc2c1 | 5 | -1 | -2 | 2 | -1 | -2
Cc1ccc(NC(=O)c2ccc(N/N=C/c3cccc(O)c3)c([N+](=O)[O-])c2)cc1 | -15 | 12 | 256* | -4 | 1 | 0
COc1ccc(-c2cc(=O)oc3cc(OCC(C)=O)ccc23)cc1 | 2 | -1 | 0 | 8 | -17 | 2
CC[C@@H]1C(c2ccc(F)cc2)=NN(c2ccc(Br)cc2)[C@H]1C(=O)N1CCOC1=O | x | 5 | 19* | x | -9 | x
O=C(OCc1nnc(-c2ccccc2)o1)c1cccc(-n2cnnn2)c1 | 0 | 9 | -1 | 4 | -4 | -3

Screening data as filed in PubChem BioAssay.
